# Hits are enriched below; roughly 3.2% of the tested compounds scored in any of these assays.
# DAGLB inh: diacylglycerol lipase beta (human) inhibition; Q8NCG7; 0.059% of 340,000 active; HEK293T DAGLB membrane lysate, EnzChek fluorogenic substrate; inhibition, % at 5.17 µM; in the data active means inhibition above about 34%;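 further: 0% = enzyme with vehicle and 100% = wells lacking enzyme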
# DSG3 Ab inh: human desmoglein-3 autoantibody binding inhibition; AID 588358; P32926; DSG3-coupled beads, scFv-anti-DSG3-GFP binding, flow cytometry; stronger effect = lower value; 0.48% of 310,000 active; binding (percent of control), % at 10 µM;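 active means binding more than 3 SD below its plate's average and above zero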;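 further: hits lower antibody fragment binding to DSG3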
# bovine MsrA act: bovine methionine sulfoxide reductase A activation; purified bovine MsrA, absorbance read-out; activation, % at 10.6 µM; 0.3% of 360,000 active; in the data active means activation above about 7.5%;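 further: 0% = vehicle and 100% = reference activator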
# NadD inh: blocks S. aureus nicotinate mononucleotide adenylyltransferase; inhibition, % at 20 µM; AID 602399; purified NadD enzyme, colorimetric absorbance read-out; 0.78% of 360,000 active; in the data active means inhibition above about 26%
# rCAG RNA binder: molecules binding r(CAG) RNA repeats | r(CAG) RNA repeat, TO-PRO-1 dye displacement fluorescence | inhibition, % at 3 µM | 1.3% of 370,000 active;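 active means inhibition above the plate cutoff, the mean of all test compounds on that plate plus 3 SD, cut at about 35% in these data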;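 further: 0% = DMSO alone and 100% = 100 µM mitoxantrone as full dye displacement; higher means more dye released from RNA so lower well fluorescence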
# MsrA inh: bovine MsrA inhibition | purified bovine MsrA, absorbance read-out | inhibition, % at 15.5 µM | 0.75% of 360,000 active | AID 651718; in the data active means inhibition above about 4.5%;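 further: 0% = vehicle wells with enzyme and 100% = reference inhibitor wells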
# NadD inh conf: NadD (S. aureus) inhibition, single concentration confirmation. shares compounds with NadD inh. purified S. aureus NadD, colorimetric enzyme assay. inhibition, % at 20 µM. 13% of 2,000 active; in the data active means inhibition mostly above about 42%, no sharp cut-off; inactive means mostly below about 42%
# Numbers without * were called inactive; i = inactive; . = no result shown.
SMILES,DAGLB inh,DSG3 Ab inh,bovine MsrA act,NadD inh,rCAG RNA binder,MsrA inh,NadD inh conf
CCCCNC(=O)C1(C)CCN1Cc1cc(C)ccc1C (stereo not drawn),.,.,0,-5,-3,-1,.
Cn1cc(/C=C(\C#N)C(=O)Nc2ncc(Cc3ccc(Cl)cc3)s2)c2ccccc21,4,90,-3,31*,3,-1,0
CCOc1ccc2nc(NC(=O)c3cccc(-c4cc5ccccc5oc4=O)c3)sc2c1,0,94,-1,39*,3,0,5
Cc1ccc(-c2nc3ccc(Br)cn3c2Cc2cccc(F)c2)cc1,.,.,-13,31*,26,0,6
Oc1ccc(C[C@H]2CNC(=S)N2C[C@H]2CCCN2C[C@H](Cc2ccccc2)N2C[C@H](Cc3ccc(O)cc3)N(CC3CCCCCC3)C2=S)cc1,.,.,-3,43*,17,-1,14
Cc1cccc(C)c1NC(=O)COC(=O)c1c2c(nc3ccccc13)/C(=C\c1ccc3c(c1)OCO3)CCC2,-47,115,-2,48*,i,1,6
N/C(=N\N=C\c1ccnc2ccccc12)SC1CC(=O)N(c2ccc(Br)cc2)C1=O (stereo not drawn),2,90,-4,46*,23,-1,7
Cc1ccc(C(C)C)c(OCc2ccc(C(=O)N/N=C/c3ccc(C(=O)O)cc3)cc2)c1,-3,106,-3,30*,18,0,3
CC/C(C)=N/Nc1nc(-c2cc3cccc(OC)c3oc2=O)cs1,.,99,-5,51*,34,0,30
O=c1oc2ccccc2cc1-c1csc(Nc2nc3c(F)cccc3s2)n1,2,112,-2,57*,13,-1,1
COc1cccc(/C=C2/C(=O)NN(c3ccc(Br)cc3)C2=O)c1O,7,118,-3,7,16,4,.
COc1cc(C#Cc2c(-c3cncn3C)n(C)c3ccc(-c4ccc5cc[nH]c5c4)cc23)cc(OC)c1,2,100,-5,39*,21,2,47
CCOc1ccc(N2C(=O)CC(Sc3ncccn3)C2=O)cc1 (stereo not drawn),-1,.,-3,9,-3,0,.
Cc1c(Cl)ccc2c(C(=O)Nc3cc(C(C)(C)C)on3)cc(-c3ccccn3)nc12,-2,101,-4,34*,5,-1,11
CC1(c2ccccc2)CC(C)(C)n2c(O)c(C3=NC(=S)NC3=O)c3cccc1c32 (stereo not drawn),10,97,-1,33*,6,0,-1
CCC(NC(=O)c1ccccc1NC(=O)c1ccc(C)cc1)C(=O)O (stereo not drawn),2,105,-5,2,6,-2,.
O=C(Nc1ccc(Cl)cc1)c1nc[nH]c1C(=O)NCCCCNC(=O)c1[nH]cnc1C(=O)Nc1ccc(Cl)cc1,-1,96,0,30*,1,-1,6
O=c1/c(=C\c2cccc(O)c2)sc2nc(-c3ccccc3)c(-c3ccccc3)n12,2,92,.,35*,14,1,-1
O=C(O)/C=C/c1cn(-c2ccccc2)nc1-c1ccc(-c2ccc([N+](=O)[O-])cc2)o1,2,94,-7,49*,15,0,9
CC1CC(C)(C)CC2(C1)NC(=O)N(CC(=O)Nc1cc(C(F)(F)F)ccc1N1CCCCC1)C2=O (stereo not drawn),-3,102,1,42*,6,1,0
COC(=O)c1ccc2c(c1)NC(=O)C1CCCN21 (stereo not drawn),.,.,-1,3,.,.,.
O=C(NCc1cccnc1)c1ccc2sc([C@@H]3O[C@H](CO)[C@H](O)[C@H](O)[C@H]3O)nc2c1,.,.,-5,-2,2,-1,.
O=C(CSCc1ccccc1)N=Nc1c(O)[nH]c2ccccc12,0,104,-8,3,5,1,.
Nn1c(SCc2ccc([N+](=O)[O-])cc2)nnc1-c1n[nH]c2c1CCC2,.,.,.,.,3,.,.
CCc1ccc2[nH]c(=O)c(C3C(C#N)=C(N)Oc4c3ccc3cccnc43)cc2c1 (stereo not drawn),44*,94,-12,38*,18,1,9
SMILES,DAGLB inh,DSG3 Ab inh,bovine MsrA act,NadD inh,rCAG RNA binder,MsrA inh,NadD inh conf
COc1ccc(NC(=O)CSc2ccc3c4c(cccc24)C(=O)c2ccccc2-3)cc1,-4,137,-1,33*,0,-1,2
Cc1cc([N+](=O)[O-])ccc1-c1ccc(/C=N/NC(=O)c2ccc(Br)o2)o1,15,86,-1,31*,4,0,9
N#CCC(=O)Nc1ccc(C(=O)OCC(=O)Nc2ccc3ccccc3c2)cc1,2,100,-1,46*,31,0,40
Cc1[nH][nH]c(=O)c1C(c1c(C)[nH][nH]c1=O)c1cn(Cc2cccc3ccccc23)c2ccccc12,9,88,0,46*,27,-1,67*
CCc1nc2ccc(C(=O)NCCN3CCNC3=O)cn2c1N(CCC(C)C)CCN(C)C,.,.,1,5,0,0,.
O=C(Cc1cc(=O)[nH][nH]1)N/N=C/C=C/c1ccccc1,6,105,0,34*,29,1,64*
O=C(N/N=C/c1c(F)cccc1Cl)C1CC1,0,100,-3,-3,1,1,.
CC(=O)Nc1ccc(-c2ccnc3c2CC(C(=O)NCc2cccc(Cl)c2)O3)cc1 (stereo not drawn),.,.,-5,-2,-1,0,.
COc1ccc(OC)c(S(=O)(=O)Nc2cccc(-c3ccc(N4CCCCCC4)nn3)c2)c1,3,.,-3,36*,5,0,30
COc1cccc(CNC(=O)[C@H]2CCCN2C(=O)[C@H]2CCCN2)c1,.,.,.,.,0,0,.
COc1ccccc1C(=O)NC1CCCCN(Cc2cccc(F)c2)C1=O (stereo not drawn),.,.,.,.,2,.,.
Nc1cc(Cl)ccc1N1CCCCC1,-3,97,-5,0,-4,-1,.
NS(=O)(=O)c1cccc(NC(=O)COC(=O)c2cc(-c3ccc(Cl)cc3)nc3ccccc23)c1,-2,82,-2,32*,26,1,37
O=C(Cc1csc(Nc2nc(=S)[nH]c3ccccc23)n1)N1CCN(c2cccc(C(F)(F)F)c2)CC1,2,103,-5,33*,5,1,8
O=C(NCc1cccc(F)c1)c1cccc2c1C(=O)c1ccc(N3CCC(Cc4ccccc4)CC3)cc1S2(=O)=O,-7,130,-1,21,.,.,.
COC(=O)[C@]12C[C@H](CC(=O)NCC3CCCCC3)C(=O)N(Cc3ccco3)C1=C[C@H](COCc1ccccc1)O[C@@H]2C,.,.,.,.,6,.,.
